The list is not random: actives were taken first. Their share in the collection is about 5.4%.
ALR inh – blocks human ALR sulfhydryl oxidase activity; P55789; purified ALR, DTT oxidation, H2O2 HRP-luminol luminescence; inhibition, % (test concentration not listed); 290,000 tested, 3.8% active; AID 485317;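 active means mean replicate inhibition above about 79%, with every replicate also reaching it, limit read from the data; inconclusive means only one of the two criteria met; inactive means mean below limit and not every replicate reaching it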
CSC inhib – cancer stem cell inhibition | cancer stem cell-like cells viability, luminescence | inhibition, % at 7.5 µM | 300,000 tested, 1.1% active; in the data active means inhibition above about 75%; inconclusive means no clear call, values can overlap the other calls; tested in HMLE shEcad cells
PP5 primary – inhibitors of human protein phosphatase 5 (PP5); inhibition, % at 6.7 µM; purified PP5c, OMFP substrate fluorescence; AID 1987; P53041; 320,000 tested, 0.18% active;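 active means inhibition above the campaign's mean inhibition across all tested compounds plus 3 SD, cut at about 9.5% in these data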;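 further: 0% = DMSO only and 100% = 100 µM cantharidin control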
Target sequence (P53041 whole entry, looked up): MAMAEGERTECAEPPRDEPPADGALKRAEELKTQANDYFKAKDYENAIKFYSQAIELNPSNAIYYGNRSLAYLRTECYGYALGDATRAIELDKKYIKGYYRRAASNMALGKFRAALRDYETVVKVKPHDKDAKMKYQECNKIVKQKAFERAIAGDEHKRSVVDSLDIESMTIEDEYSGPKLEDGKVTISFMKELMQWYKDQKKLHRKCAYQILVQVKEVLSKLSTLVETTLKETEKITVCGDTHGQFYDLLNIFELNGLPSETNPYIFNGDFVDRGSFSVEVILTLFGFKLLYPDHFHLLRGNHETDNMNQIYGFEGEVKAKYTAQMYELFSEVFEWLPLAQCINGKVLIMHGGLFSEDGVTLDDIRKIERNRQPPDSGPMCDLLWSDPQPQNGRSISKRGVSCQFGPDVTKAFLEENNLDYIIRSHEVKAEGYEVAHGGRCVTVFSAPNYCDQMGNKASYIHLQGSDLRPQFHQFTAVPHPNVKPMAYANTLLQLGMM
Calb FLC – C. albicans growth modulation with fluconazole. growth inhibition, % (concentration not given with the values). C. albicans CaCi-2 (fluconazole-resistant clinical isolate) + fluconazole, Alamar Blue growth, 48 h. 300,000 tested, 0.57% active;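 active means growth inhibition above about 58% in most replicates, limit read from the data, passing the limit was not always enough; inconclusive means exactly half the replicates above a set limit; inactive means most replicates below a set limit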;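 further: all wells also contain fluconazole at 8 µg/ml as a sub-toxic cotreatment; 0% = median of DMSO wells and 100% = median of geldanamycin control wells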
PP1 counter – counter-screen for PP5 inhibitors: inhibitors of human PP1-alpha; P62136; purified PP1alpha, OMFP fluorescence; inhibition, % at 6.7 µM; 320,000 tested, 0.9% active;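 active means inhibition above the mean inhibition of all tested compounds plus 3 SD, computed separately for each screening campaign, cut at about 15% in these data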
An asterisk follows results filed as active; ? = inconclusive; · = no result given.

SMILES	ALR inh	CSC inhib	PP5 primary	Calb FLC	PP1 counter
COc1ccccc1C(=O)N1CCN=C1SC	-12.9	-5.5	0.6	-11.9	2.3
O=C(NCCc1ccccc1)c1cc(-c2ccccc2)c(N2CCOCC2)s1	5.0	80.6*	5.7	-6.5	-4.2
CCc1ccccc1NC(=O)CSc1nc(C)c(C)o1	98.8*	·	·	6.4	·
Cc1ccccc1NP(=O)(c1ccccc1)c1nc2ccccc2s1 (stereo not given)	-12.9	-8.5	-2.3	-22.6	-1.8
O=C(CCC(=O)N1CCOc2ccccc21)N1CCN(c2ccccc2)CC1	98.2*	-9.0	2.1	-7.8	-0.5
COc1ccccc1/C=C1\SC(=S)N(Nc2nc(C)cc(C)n2)C1=O	-3.0	14.9	1.0	25.0	0.2
COc1ccc(N2CCN(C(=O)CCC(=O)N3Cc4ccccc4Oc4ncccc43)CC2)cc1	90.2*	29.6	-1.2	14.0	2.7
COc1c(OC)c(O)c2c(=O)cc(-c3c(O)cccc3O)oc2c1OC	96.6*	-8.3	5.6	1.8	-4.2
CC(=O)N(c1ccccc1)c1nc(/C=C/C(=O)O)cs1	-11.9	-5.5	-0.9	0.8	-3.6
CCOC(=O)c1cnc(-n2nc(C)cc2C)nc1NCCO	-15.2	·	-0.4	5.2	-0.5
CCS(=O)(=O)c1nn2c(N)c(/C=C3/C=CC(=O)C(OC)=C3)c(=O)nc2s1	99.9*	5.8	1.0	-1.9	-1.6
O=C(CC1SC(=Nc2cccc3ccccc23)N(Cc2ccccn2)C1=O)Nc1ccccc1Br (stereo not given)	0.8	17.6	3.2	-3.1	5.3
CCOC(=O)c1cc(CC)sc1NC(=O)COC(=O)C1CCC1	2.7	-0.6	1.1	-8.2	-4.0
COc1ccc(/C=N/Nc2nc3ccccc3o2)cc1O	99.4*	15.4	-0.9	18.6	-1.2
Cc1cccc(NC2=Nc3ccccc3N3C2=Nc2c(c(C)nn2-c2ccccc2)C3c2ccc(O)c(O)c2)c1 (stereo not given)	1.2	100.3*	0.2	-12.2	1.6
COC(=O)c1c(SCc2cccc3ccccc23)nc(=O)[nH]c1C	99.0*	24.4	2.4	3.3	4.0
Cc1cc(Nc2ccccc2)n(CCOC(=O)COc2ccccc2)n1	98.1*	-6.6	3.9	-2.2	0.2
COc1ccc(-c2nc(CN3CCC(C(=O)NC4CCCC4)CC3)c(C)o2)cc1OC	-6.3	-1.6	-2.2	-30.3	0.0
CCN(CC)c1ccc(NC(=O)COC(=O)CSc2ccc(Br)cc2C)cc1	98.9*	-20.5	1.4	7.5	3.5
CS(=O)(=O)N1CCN(C(=O)Cc2cccs2)CC1	-4.2	-6.5	0.1	-5.7	-4.0
O=C(NCc1ccco1)C1CC(c2ccccc2O)=NO1 (stereo not given)	12.6	15.4	4.5	-4.8	-3.3
Cc1n[nH]c(C)c1CCNCc1ccc(OCC(O)CN2CCCCC2)cc1 (stereo not given)	-0.5	7.2	-0.3	70.5*	1.8
CC(=O)Nc1ccc(NC(=O)C(C)OC(=O)[C@@H]2CCCN2C(=O)c2cccs2)cc1 (stereo not given in full)	-0.5	20.5	·	·	·
COc1cc(NC(=O)CSc2nncn2C)cc(OC)c1OC	-6.8	-5.0	-0.2	-12.6	-2.8
Cc1cc(NC(=O)CSc2c[nH]c3ccccc23)no1	99.3*	-1.2	-7.0	-2.2	-3.2
SMILES	ALR inh	CSC inhib	PP5 primary	Calb FLC	PP1 counter
COc1ccc(NC(=O)Nc2ccc3nccnc3c2)cc1	99.8*	3.9	2.1	-32.9	-3.2
COc1ccc(Cn2c(C3CCCCC3)nc3c(c(=O)c4ccccc4n3C)c2=O)cc1	-1.3	36.2	1.4	12.9	11.6
COc1ccc2cc(S(=O)(=O)NCCCN3CCOCC3)ccc2c1	·	5.9	2.7	-2.4	1.9
CC(C)NC(=O)c1onc(CSc2cccc3ccccc23)c1C(=O)O	98.1*	33.9	4.6	-13.9	1.5
CC(NC(=O)CSc1ccccc1)c1ccccc1 (stereo not given)	-8.5	-12.6	·	3.4	·
O=C(CN1C(=O)CSC1=O)NCc1ccccc1	-0.4	-9.3	1.2	-5.1	1.2
O=C(Cn1cnc2ccccc2c1=O)N1CCc2ccccc2C1	-2.5	-10.9	1.2	25.0	-1.1
Cc1ccc(Cl)cc1NC(=O)c1ccc(Cn2cc(Cl)cn2)cc1	8.3	100.2*	4.3	-15.4	-1.1
COc1cccc(C2c3[nH]c4ccccc4c3C[C@H]3C(=O)N(CCCO)CC(=O)N23)c1OC (stereo not given in full)	27.4	-2.9	1.1	11.1	6.1
Cc1cc(C(C#N)c2ccc(Cl)cc2)c(Cl)cc1NC(=O)c1cc(I)cc(I)c1O (stereo not given)	-4.2	95.9*	-1.4	21.5	11.4
CCCOc1ccc(N2C(=O)C3C4C=CC(CC4)C3C2=O)cc1 (stereo not given)	0.4	30.5	-1.4	8.1	0.4
NS(=O)(=O)c1ccc(CCNC(=O)CSc2nc3ccccc3c3nc(CCN4CCCCC4)nn23)cc1	-8.0	-11.5	-0.7	-9.3	0.6
O=C(CS(=O)(=O)c1ccccc1)Nc1nnc(Cc2ccccc2)s1	86.7*	-6.3	-0.8	-1.8	-3.5
Cc1nn(-c2ccccc2)c2c1C(c1ccc(O)c(O)c1)N1C(=N2)C(Nc2ccccc2)=Nc2ccccc21 (stereo not given)	2.9	90.4*	0.0	-2.0	-1.3
CC(C)c1ccc(S(=O)(=O)N2CCN(CC(=O)c3ccc(O)c(O)c3)CC2)cc1	99.1*	40.7	2.8	-3.7	2.1
CC1CCN(CCCNC(=O)C2CCC(=O)N2C2CCCC2)CC1 (stereo not given)	-14.8	2.5	0.9	0.9	-8.8
CC(=O)OCCCNc1cc(Sc2ccc(C)cc2)c2nonc2c1[N+](=O)[O-]	41.4	12.2	0.1	6.0	5.9
Nc1nonc1-n1nnc(C(=O)N/N=C/c2cc(Br)ccc2O)c1CNc1ccccc1	1.4	97.3*	2.5	87.7*	17.0*
COc1ccc(CNc2ccccc2)cc1Br	82.9*	-4.5	4.1	16.2	2.8
O=C(NC1CCC(=O)N(CCSc2ccccc2)CC1)OCc1ccccc1 (stereo not given)	1.1	13.4	-0.9	1.5	-2.1
O=C(CNC(=O)c1ccco1)NCC(=O)OCc1cccc(C(=O)Oc2ccccc2)c1	-9.8	-3.0	2.2	-2.5	-2.3
COc1cc(/C=N/NC(=O)C2C3CCCCC32C)cc(Br)c1O (stereo not given)	86.0*	-2.7	2.0	-1.6	1.7
Cc1ccc(C(=O)O/N=C2\CCSc3ccc(C)cc32)cc1	3.1	-10.3	1.4	10.9	-2.6
O=C(N/N=C/c1c(O)n(-c2ccc(Cl)cn2)c(=O)c2ccccc12)C1CC1	94.8*	0.3	-2.5	18.9	0.9
C=CCSc1nnc(-c2ccccc2N=Cc2c(C)[nH]n(-c3ccccc3)c2=O)c(=O)[nH]1	97.3*	-3.4	-0.6	-10.2	-0.2
O=C1CC(c2ccc(O)c(O)c2)Oc2c1ccc(O)c2O (stereo not given)	98.5*	-2.5	-2.5	·	4.2
COc1ccc(-c2sc3ccccc3c2C#CC2(O)CCCCC2)cc1	3.4	89.0*	3.2	1.5	-2.2
C=C(C)CC1Nc2ccccc2NC1CC(=C)C (stereo not given)	98.6*	·	-0.2	0.6	1.0
CC(C)(C)NC(=O)CSc1nncn1NCc1cccc2ccccc12	3.9	-17.2	1.1	33.2	-3.4

Screening data deposited in PubChem BioAssay by several laboratories.
